According to PubChem BioAssay AID485346 (Sanford-Burnham Center for Chemical Genomics, 2010):
Among all 330,000 compounds or so, about 10,000 (3%) were called active.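 How the source made its calls: active means inhibition of at least 50% at 8 µM in the primary screen; inactive means the rest.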 Shown is part of a subset that was picked to be rich in actives.

Target: Protein Mdm4 (Homo sapiens) + E3 ubiquitin-protein ligase Mdm2 (Homo sapiens) (UniProt O15151+Q00987)
Assay: inhibitors of human Mdm2-MdmX association, primary screen, cell-based, luminescence, split luciferase, SaOS-2, uHTS (AID 485346)
Details: SaOS-2 split-luciferase Mdm2/MdmX complementation, at 8 µM, active compounds read high

Protein Mdm4 (Homo sapiens) + E3 ubiquitin-protein ligase Mdm2 (Homo sapiens), sequence (O15151 whole entry, looked up): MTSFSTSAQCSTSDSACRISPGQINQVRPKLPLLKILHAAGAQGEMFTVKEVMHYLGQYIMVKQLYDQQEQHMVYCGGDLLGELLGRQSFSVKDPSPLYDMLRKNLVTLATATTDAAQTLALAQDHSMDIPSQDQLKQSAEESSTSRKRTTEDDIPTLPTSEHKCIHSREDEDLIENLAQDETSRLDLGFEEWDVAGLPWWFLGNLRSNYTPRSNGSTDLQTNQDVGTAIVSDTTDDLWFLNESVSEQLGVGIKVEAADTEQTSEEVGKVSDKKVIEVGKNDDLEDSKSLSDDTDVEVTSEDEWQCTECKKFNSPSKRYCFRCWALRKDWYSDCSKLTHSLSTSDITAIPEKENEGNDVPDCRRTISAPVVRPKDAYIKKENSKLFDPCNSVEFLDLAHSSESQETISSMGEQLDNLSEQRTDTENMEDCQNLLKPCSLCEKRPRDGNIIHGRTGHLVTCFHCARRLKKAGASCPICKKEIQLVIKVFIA
Protein Mdm4 (Homo sapiens) + E3 ubiquitin-protein ligase Mdm2 (Homo sapiens), sequence (Q00987 whole entry, looked up): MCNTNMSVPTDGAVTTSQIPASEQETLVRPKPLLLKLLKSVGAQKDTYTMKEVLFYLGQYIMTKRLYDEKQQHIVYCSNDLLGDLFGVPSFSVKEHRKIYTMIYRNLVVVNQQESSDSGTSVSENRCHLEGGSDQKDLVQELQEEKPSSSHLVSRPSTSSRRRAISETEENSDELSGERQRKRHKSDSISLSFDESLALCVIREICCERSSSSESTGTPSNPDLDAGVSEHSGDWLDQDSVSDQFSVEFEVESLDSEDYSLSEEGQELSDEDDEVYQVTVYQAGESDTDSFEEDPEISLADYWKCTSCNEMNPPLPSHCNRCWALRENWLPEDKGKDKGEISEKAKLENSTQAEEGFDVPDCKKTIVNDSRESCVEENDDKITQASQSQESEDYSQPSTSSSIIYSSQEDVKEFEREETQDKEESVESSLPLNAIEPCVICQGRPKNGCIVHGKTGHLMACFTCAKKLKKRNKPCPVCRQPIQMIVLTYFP

inhibition, active:
COc1ccc(-c2ccc(Nc3ccc(S(=O)(=O)N4CCCC4)cc3)nn2)cc1OC 57.4%, Cc1cccc(-c2nc3ccc(C(=O)NCCN4CCN(C)CC4)cc3nc2-c2cccc(C)c2)c1 93.2%, Cc1[nH]c(=O)c(C(=O)/C=C/c2ccccc2)c2c1CCCC2 70.9%, COC(=O)c1ccc(NC(=O)c2cc(Cl)ccc2OC)cc1 92.4%, CC(=O)/C(=N\Nc1ccc(Cl)cc1Cl)Sc1cccc2cccnc12 63.2%, CCOc1cc(C(=O)N2CCc3cc(OC)c(OC)cc3C2)ccc1OC(F)F 51%, COc1ccc(-c2nc3cc(C)ccn3c2NC2CCCCC2)cc1SC1CCCCC1 92.7%, CC(=O)Oc1c(C(=O)c2nnc(C)o2)c(=O)n(Cc2ccccc2)c2ccccc12 53.7%, CC(=O)Nc1ccc(NC(=O)C(C)OC(=O)c2ccccc2C(=O)c2ccc(Cl)c([N+](=O)[O-])c2)cc1 (stereo not given) 98.6%, COc1cc(NS(=O)(=O)c2ccc3ccccc3c2)c2ncccc2c1 94.8%, Cc1ccc(-c2nnc(-c3ccc(NC(=O)c4cccs4)cc3)o2)cc1 93.9%, CCCC[C@@H]1CN=C(N)N1CCc1cc(C(F)(F)F)cc(C(F)(F)F)c1 68.1%, Clc1cccc(Cl)c1OCCOCCNCc1ccccc1 89.2%, CCOC(=O)CC1C(=O)NCCN1c1nc2c(C)cccn2c(=O)c1/C=C1\SC(=S)N(C(C)CC)C1=O (stereo not given) 59%, Cc1cccc(-c2oc3ccc(-c4ccc5c(c4)OCO5)cc3c2C#Cc2cncn2C)c1 62.2%, CC1(C)CC(N2CCN(C(c3ccccc3)c3ccccc3)CC2)=CC(=[N+]2CCCCC2)C1 90.1%, Cc1nc(N2CCN(c3ccccn3)CC2)c2c(C)c(C(=O)Nc3ccc(F)c(Cl)c3)sc2n1 61.2%, CC(C)=CCCC1(C)C=Cc2c(ccc3c2[nH]c2cc(O)c(C)cc23)O1 (stereo not given) 97.9%

inhibition, inactive:
CCC(C(=O)NCc1cccnc1)n1nc(C)c2sc3ccccc3c2c1=O (stereo not given) 20.9%, O=C(Cc1ccccc1)N1N=C(c2ccncc2)CC1(O)C(F)(F)F (stereo not given) 13.3%, CCNC(=O)COc1cc(C)c(Br)c(C)c1 15.7%, N/C(=N\OC(=O)/C=C/c1ccccc1)c1ccc(Br)cc1 13.5%, NS(=O)(=O)c1ccc(CCNC(=O)c2ccc([N+](=O)[O-])cc2[N+](=O)[O-])cc1 -0.842%, COc1ccccc1-c1sc2ccccc2c1-c1ccc(Br)nc1 1.19%, O=C(CN1C(=O)CSC1=O)N1CCCC(Nc2ccc(F)cc2)C1 (stereo not given) 5.11%, CCOc1cc(-c2cc(-c3ccc(OC)cc3)nc(N)c2C#N)ccc1O 14.7%, COc1ccc(C(=O)ON=C2c3ccccc3-c3ccccc32)cc1OC 7.13%, O=C(OCC(=O)N1CCCCCC1)c1ccc(Cl)nc1 0.359%, CN(C)c1ccc2c(=O)[nH][nH]c(=O)c2c1 4.05%, O=C1N[C@@H](c2ccccc2)COC(=O)[C@H](Cc2ccc(F)cc2)C/C=C\C[C@@H]1CC(=O)N(CCO)Cc1ccccc1 9.71%, Cc1cc(C)c2nc(-c3cccnc3)cc(C(=O)Nc3ccc(S(=O)(=O)Nc4onc(C)c4C)cc3)c2c1 -28.5%, CC1(c2ccccc2)NC(=O)N(CC(=O)N2CC(=O)Nc3ccccc32)C1=O (stereo not given) -7.07%, Cc1nnc2n1N=C(c1ccccc1)CS2 17.5%, C/C(=N\NC(=O)c1ccc(NS(=O)(=O)c2cccs2)cc1)c1ccc2ccccc2c1 -6.93%, COc1ccccc1C(=O)NN1C(=O)C2C3C=CC(O3)C2C1=O (stereo not given) 14.8%, N#CC1=C(N)OC2=C(C(=O)CCC2)C1C1CC=CCC1 (stereo not given) -10%, Cc1ccc2nc(NC(=O)C3CSC4(C)CCC(=O)N34)sc2c1 (stereo not given) 11.9%, CCN(CC(=O)NCc1ccc(Cl)cc1)C(=O)c1c(C)noc1C 3.48%, Cc1ccc(C)c(CN2CCC(CNC(=O)Nc3ccc(C)c(F)c3)CC2)c1 42.6%, O=C(CCNC(=O)c1ccccc1Cl)NCc1ccco1 2.16%, C[C@@]12C(=O)N(c3cccc(Br)c3)C(=O)N1[C@H](c1ccc(Cl)cc1)[C@@H]1C(=O)N(C3CCCCC3)C(=O)[C@@H]12 49.2%, CC(C)(C)OC(=O)CNC(=O)c1[nH]cnc1C(=O)N[C@@H](Cc1ccccc1)C(=O)OCc1ccccc1 9.35%, O=S(=O)(NCC1CN(S(=O)(=O)c2ccc3c(c2)OCCO3)C1)c1c(F)cccc1F -1.76%, O=C1c2ccccc2[C@@H]2C[C@@H](O)[C@H](Nc3ccccc3Cl)CCN12 22.5%, COC(=O)c1c(-c2ccc(C)cc2)csc1N 16.7%, COc1cccc2cc(C(=O)N3CCN(C(=O)c4ccccc4)CC3)c(=O)oc12 13.1%, COc1cccc(CNC(=O)c2nnn(CC(=O)Nc3cc(C)ccc3C)c2N)c1 5.26%, O=C(CCC(=O)N1CCCC1)Nc1ccc([N+](=O)[O-])cc1 8.85%, c1ccc(-c2cc(-c3ccccc3)[nH]n2)cc1 -145%, O=C(CNC(=O)c1ccccc1Br)NNC(=O)c1cccs1 4.78%, Clc1ccc(C2[C@H]3CN(CC4CCCCC4)[C@H](c4ccccc4)C34CC2(c2cccnc2)C4)cn1 (stereo not given in full) -0.579%, Cc1ccc(NC(=O)/C(=C/c2ccc([N+](=O)[O-])cc2)NC(=O)c2ccccc2)cc1 17.1%, COc1cc(C(CCN2CCN(c3ccccc3)CC2)c2c(OC)cc(OC)c3ccc(=O)oc23)cc(OC)c1OC (stereo not given) 15.2%, Cc1cnc(C(=O)N2CCCC(N3CCN(c4ccccc4F)CC3)C2)cn1 (stereo not given) 1.8%, Cc1cc(C)n2nc(C(=O)Nc3cccc(S(=O)(=O)N4CCOCC4)c3)nc2n1 7.78%, Cc1cc(C)nc(/N=C2\NC(=O)CC(C(=O)O)N2c2ccc(Cl)cc2Cl)n1 (stereo not given) 3.8%, O=C(CC1C(=O)NCCN1CC(c1ccccc1)c1ccccc1)NCC1CCOCC1 (stereo not given) 15.7%, CN1C(=O)[C@H]2[C@@H](/C=C/c3ccccc3)N3C(=O)CN(Cc4ccc(-c5ccccc5)cc4)C(=O)[C@@]3(C)[C@H]2C1=O 22.2%, CCOc1ccc(C(C)C)cc1S(=O)(=O)n1nc(C)cc1C 13.1%, CCN(Cc1ccncc1)C(=O)CCc1ccccc1 16.5%, CC(C)(C)OC(=O)C1=C(CO)CS[C@@H]2[C@H](NC(=O)Cc3ccccc3)C(=O)N12 1.66%, COc1ccc(Nc2nnc(C)c3ccccc23)cc1 5.02%, CCN(CC)C(=O)c1nc[nH]c1C(=O)N(C)Cc1ccccc1 -2.16%, CC(=O)c1cc(NC(=O)c2ccccc2)c(=O)oc1/C=C/N(C)C -7.04%, Cc1ccc(C(=O)O)cc1NC(=O)c1ccc(Cn2nc(C)c(Cl)c2C)o1 2.65%, O=C(NCc1ccccc1)c1ccc(S(=O)(=O)Nc2cccc(C(F)(F)F)c2)cc1 25.2%, CNC(=O)c1ccsc1NC(=O)c1ccc(S(=O)(=O)N2CCc3ccccc32)cc1 38%, CC1Cc2ccccc2N1S(=O)(=O)c1cccc(C(=O)NCC(c2ccco2)N2CCCC2)c1 (stereo not given) 6.48%, NC(=O)C1CCN(C(=O)c2ccc(F)c(S(=O)(=O)N3CCOCC3)c2)CC1 -40.7%, COc1ccc(CNC(=O)CN(C(=O)c2csnn2)c2cnc3ccccc3c2)cc1 12.6%, O=C(COc1ccccc1[N+](=O)[O-])N/N=C/c1ccc[nH]1 3.97%, O=C(CN1CCOc2ccccc21)N1CCC(Cc2ccccc2)CC1 25.3%, Cc1cccc(OCC(O)CN2CCN(S(=O)(=O)c3ccc(C)cc3C)CC2)c1 (stereo not given) -4.83%, CCS(=O)(=O)c1ccc2c(c1)N(S(=O)(=O)c1ccccc1)CC(C(=O)O)O2 (stereo not given) -32%, COc1ccc(C)cc1NC(=O)CCCN1C(=O)NC(C)(C)C1=O 7.88%, CC(Oc1ccc(Br)cc1)C(=O)NC1CCCCCC1 (stereo not given) 0.219%, NC(=O)Cc1nc2scc(-c3ccc(Cl)cc3)c2c(=O)[nH]1 -0.903%, Nn1cnnc1N/N=C/c1cc([N+](=O)[O-])c(Cl)cc1Cl -3.78%, COC(=O)c1ccccc1NC(=O)C1CC(=O)N(c2ccc(OC)cc2)C1 (stereo not given) 15.5%, COc1ccc(-n2c(O)c(C=NCC(c3ccco3)N3CCCC3)c3ccccc3c2=O)cc1OC (stereo not given) 15.6%, O=c1[nH]c(/C=C\c2cccc(C(F)(F)F)c2)nc(O)c1[N+](=O)[O-] -7.22%, S=c1[nH]nc2c3c4c(sc3ncn12)CCCC4 14%, COc1ccc(CN2CN(C3CCCC3)CSC2=S)cc1 34.2%, COc1ccc(CCNC(=O)c2cnc(Cl)c(Cl)c2)cc1 -0.067%, O=C(C1CC1)N1N=C(c2ccc(Br)cc2)CC1(O)C(F)(F)F (stereo not given) -5.88%, CC(OC(=O)CCCOc1ccccc1)C(=O)Nc1ccc(Cl)cn1 (stereo not given) 17.5%, CN(C(=O)c1c(Cl)cnn1C)C12CC3CC(CC(C3)C1)C2 4.45%, CN(C)/C(CN1CCCCC1)=C1\N=C(c2ccccc2)OC1=O 0.454%, O=C(NCC1(N2CCCCC2)CCCCC1)c1ccc(NS(=O)(=O)c2ccc(F)cc2)cc1 8.39%, CS(=O)(=O)c1ccc(Cl)c(NC(=O)COC(=O)c2ncc(Cl)c(Cl)c2Cl)c1 13.8%
